From PubChem BioAssay AID1159580 (chemical genetic matrix, 2015)
In all, about 5,500 compounds went through this assay and about 2,000 (36%) were called active. Inconclusive results (about 18%) are left out. No stated cut-off is given here; in the data, active means normalized growth mostly below about 0.91 (no sharp cut-off); inconclusive means no clear call, values can overlap the other calls; inactive means mostly above about 0.92. The list shows a part of the results.

Assay: chemical genetic growth profiling, strain panel (AID 1159580);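 further: tested at 20 µM; growth read once vehicle control cultures reached saturation at 30 °C; 1 = growth at the plate median or of vehicle wells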
Settings: growth OD

Measured: normalized growth

CC(=O)c1cc(CC=C(C)C)c(O)c(CC=C(C)C)c1
active: S. cerevisiae deletion strains, locus YKR001C, strain vps1, stronger effect = lower value 0.898 | S. cerevisiae deletion strains, locus YLR418C, strain cdc73, stronger effect = lower value 0.758 | S. cerevisiae deletion strains, locus YOR184W, strain ser1, stronger effect = lower value 0.838
inactive: S. cerevisiae deletion strains, locus YJL187C, strain SWE1 (second series), stronger effect = lower value 0.961 | S. cerevisiae deletion strains, locus YJL187C, strain SWE1, stronger effect = lower value 1.01 | S. cerevisiae deletion strains, locus YJR043C, strain POL32, stronger effect = lower value 0.998 | S. cerevisiae deletion strains, locus YKL009W, strain mrt4, stronger effect = lower value 0.947 | S. cerevisiae deletion strains, locus YKL068W, stronger effect = lower value 0.969 | S. cerevisiae deletion strains, locus YKL085W, strain MDH1 (second series), stronger effect = lower value 0.967 | S. cerevisiae deletion strains, locus YKL085W, strain MDH1, stronger effect = lower value 0.967 | S. cerevisiae deletion strains, locus YKL160W, strain elf1, stronger effect = lower value 1 | S. cerevisiae deletion strains, locus YKR026C, strain gcn3, stronger effect = lower value 1.01 | S. cerevisiae deletion strains, locus YKR091W, strain srl3, stronger effect = lower value 1.01 | S. cerevisiae deletion strains, locus YLL001W, strain dnm1, stronger effect = lower value 1 | S. cerevisiae deletion strains, locus YLL026W, stronger effect = lower value 1.01 | S. cerevisiae deletion strains, locus YLL041C, strain sdh2, stronger effect = lower value 1.01 | S. cerevisiae deletion strains, locus YLR027C, strain aat2, stronger effect = lower value 1.01 | S. cerevisiae deletion strains, locus YLR039C, strain RIC1, stronger effect = lower value 0.697 | S. cerevisiae deletion strains, locus YLR058C, strain SHM2, stronger effect = lower value 0.982 | S. cerevisiae deletion strains, locus YLR102C, strain apc9, stronger effect = lower value 0.964 | S. cerevisiae deletion strains, locus YLR221C, strain rsa3, stronger effect = lower value 1 | S. cerevisiae deletion strains, locus YLR258W, strain gsy2, stronger effect = lower value 1.01 | S. cerevisiae deletion strains, locus YLR262C, strain YPT6 (second series), stronger effect = lower value 0.949 | S. cerevisiae deletion strains, locus YLR262C, strain YPT6, stronger effect = lower value 0.747 | S. cerevisiae deletion strains, locus YLR268W, strain sec22, stronger effect = lower value 0.924 | S. cerevisiae deletion strains, locus YLR320W, strain mms22, stronger effect = lower value 1.01 | S. cerevisiae deletion strains, locus YLR330W, strain CHS5, stronger effect = lower value 0.923 | S. cerevisiae deletion strains, locus YLR342W, strain FKS1 (second series), stronger effect = lower value 1.03 | S. cerevisiae deletion strains, locus YLR342W, strain FKS1, stronger effect = lower value 1.02 | S. cerevisiae deletion strains, locus YLR357W, strain rsc2, stronger effect = lower value 1.04 | S. cerevisiae deletion strains, locus YLR370C, strain arc18, stronger effect = lower value 1 | S. cerevisiae deletion strains, locus YLR371W, strain rom2, stronger effect = lower value 0.968 | S. cerevisiae deletion strains, locus YLR384C, strain iki3, stronger effect = lower value 1.01 | S. cerevisiae deletion strains, locus YML016C, strain PPZ1, stronger effect = lower value 0.992 | S. cerevisiae deletion strains, locus YML032C, strain rad52, stronger effect = lower value 0.988 | S. cerevisiae deletion strains, locus YML120C, strain ndi1, stronger effect = lower value 0.997 | S. cerevisiae deletion strains, locus YML124C, strain tub3, stronger effect = lower value 0.965 | S. cerevisiae deletion strains, locus YMR058W, strain fet3, stronger effect = lower value 1.01 | S. cerevisiae deletion strains, locus YMR078C, strain ctf18, stronger effect = lower value 0.962 | S. cerevisiae deletion strains, locus YMR125W, strain sto1, stronger effect = lower value 1.02 | S. cerevisiae deletion strains, locus YMR129W, stronger effect = lower value 1.01 | S. cerevisiae deletion strains, locus YMR205C, strain PFK2, stronger effect = lower value 1.01 | S. cerevisiae deletion strains, locus YMR223W, strain ubp8, stronger effect = lower value 0.951 | S. cerevisiae deletion strains, locus YMR231W, strain pep5, stronger effect = lower value 1.01 | S. cerevisiae deletion strains, locus YMR307W, strain GAS1, stronger effect = lower value 0.833 | S. cerevisiae deletion strains, locus YNL067W, strain RPL9B, stronger effect = lower value 0.925 | S. cerevisiae deletion strains, locus YNL071W, strain lat1, stronger effect = lower value 1.01 | S. cerevisiae deletion strains, locus YNL128W, strain TEP1, stronger effect = lower value 0.917 | S. cerevisiae deletion strains, locus YNL153C, strain GIM3, stronger effect = lower value 0.985 | S. cerevisiae deletion strains, locus YNL209W, strain ssb2, stronger effect = lower value 1.01 | S. cerevisiae deletion strains, locus YNL233W, strain BNI4, stronger effect = lower value 0.953 | S. cerevisiae deletion strains, locus YNL248C, strain rpa49, stronger effect = lower value 1.01 | S. cerevisiae deletion strains, locus YNL250W, strain rad50, stronger effect = lower value 0.979 | S. cerevisiae deletion strains, locus YNL271C, strain bni1, stronger effect = lower value 0.962 | S. cerevisiae deletion strains, locus YNL298W, strain CLA4, stronger effect = lower value 0.979 | S. cerevisiae deletion strains, locus YNL307C, strain MCK1, stronger effect = lower value 0.955 | S. cerevisiae deletion strains, locus YNL322C, strain KRE1 (second series), stronger effect = lower value 1.01 | S. cerevisiae deletion strains, locus YNR049C, strain mso1, stronger effect = lower value 1.01 | S. cerevisiae deletion strains, locus YNR052C, strain pop2, stronger effect = lower value 0.989 | S. cerevisiae deletion strains, locus YOL006C, strain TOP1, stronger effect = lower value 0.75 | S. cerevisiae deletion strains, locus YOL012C, strain htz1 0.849 | S. cerevisiae deletion strains, locus YOL147C, strain pex11, stronger effect = lower value 0.981 | S. cerevisiae deletion strains, locus YOR001W, strain rrp6, stronger effect = lower value 1.02 | S. cerevisiae deletion strains, locus YOR061W, strain CKA2, stronger effect = lower value 0.978 | S. cerevisiae deletion strains, locus YOR069W, strain VPS5, stronger effect = lower value 0.986 | S. cerevisiae deletion strains, locus YOR070C, strain gyp1, stronger effect = lower value 1.02 | S. cerevisiae deletion strains, locus YOR080W, strain dia2, stronger effect = lower value 1.02 | S. cerevisiae deletion strains, locus YOR083W, strain WHI5, stronger effect = lower value 1 | S. cerevisiae deletion strains, locus YOR106W, strain vam3, stronger effect = lower value 0.995 | S. cerevisiae deletion strains, locus YOR136W, strain idh2, stronger effect = lower value 0.973 | S. cerevisiae deletion strains, locus YOR144C, strain elg1, stronger effect = lower value 0.981 | S. cerevisiae deletion strains, locus YOR265W, strain rbl2, stronger effect = lower value 1.02 | S. cerevisiae deletion strains, locus YOR270C, strain vph1, stronger effect = lower value 0.949 | S. cerevisiae deletion strains, locus YOR290C, strain snf2, stronger effect = lower value 1.02 | S. cerevisiae deletion strains, locus YOR316C, strain cot1, stronger effect = lower value 0.979 | S. cerevisiae deletion strains, locus YPL051W, strain arl3, stronger effect = lower value 1.01 | S. cerevisiae deletion strains, locus YPL078C, strain atp4, stronger effect = lower value 1.01 | S. cerevisiae deletion strains, locus YPL106C, strain sse1, stronger effect = lower value 1.06 | S. cerevisiae deletion strains, locus YPL240C, strain hsp82, stronger effect = lower value 1.02 | S. cerevisiae deletion strains, locus YPL241C, strain CIN2, stronger effect = lower value 0.974 | S. cerevisiae deletion strains, locus YPR119W, strain clb2, stronger effect = lower value 0.987 | S. cerevisiae deletion strains, locus YPR141C, strain kar3, stronger effect = lower value 0.97 | S. cerevisiae deletion strains, locus YPR163C, strain tif3, stronger effect = lower value 0.952 | S. cerevisiae deletion strains, locus YPR167C, strain met16, stronger effect = lower value 0.974 | S. cerevisiae deletion strains, strain wtn01, stronger effect = lower value 0.908 | S. cerevisiae strains, strain wild type, stronger effect = lower value 0.957
